Data: ChEMBL document CHEMBL1961873, “Compounds: GSK PKIS; Assays: Nanosyn kinase panel” (2012)

Experiments:
[1] = molecular target: Sphingosine kinase 1 (Homo sapiens) (UniProt Q9NYA1); details: at 1 µM;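 note: mean SPHK1 inhibition value reported from the GSK PKIS kinase panel screen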
[2] = molecular target: T1, Sphingosine kinase 2 (Homo sapiens) (UniProt Q9NRA0); details: at 0.1 µM
T1 sequence (whole entry): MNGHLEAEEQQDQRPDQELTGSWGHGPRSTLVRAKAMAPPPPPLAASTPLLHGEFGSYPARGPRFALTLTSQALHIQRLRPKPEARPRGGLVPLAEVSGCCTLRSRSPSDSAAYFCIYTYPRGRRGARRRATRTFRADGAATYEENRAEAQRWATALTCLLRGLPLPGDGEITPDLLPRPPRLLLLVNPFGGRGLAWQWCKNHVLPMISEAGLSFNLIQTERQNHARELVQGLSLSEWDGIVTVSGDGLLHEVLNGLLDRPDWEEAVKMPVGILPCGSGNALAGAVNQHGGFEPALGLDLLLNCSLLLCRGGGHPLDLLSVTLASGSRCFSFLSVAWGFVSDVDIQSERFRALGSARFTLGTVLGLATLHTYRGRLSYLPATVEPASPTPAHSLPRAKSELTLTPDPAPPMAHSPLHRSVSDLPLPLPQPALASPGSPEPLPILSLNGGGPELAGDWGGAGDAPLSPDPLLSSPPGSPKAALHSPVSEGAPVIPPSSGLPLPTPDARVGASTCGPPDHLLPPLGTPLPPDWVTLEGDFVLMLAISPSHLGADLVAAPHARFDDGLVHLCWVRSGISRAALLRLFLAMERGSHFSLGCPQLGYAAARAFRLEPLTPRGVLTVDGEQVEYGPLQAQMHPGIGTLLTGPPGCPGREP

[3] = molecular target: T1, Sphingosine kinase 2 (Homo sapiens); details: at 1 µM
[4] = molecular target: Casein kinase II subunit alpha (Homo sapiens) (UniProt P68400); details: at 0.1 µM
[5] = molecular target: Casein kinase II subunit alpha (Homo sapiens) (UniProt P68400); details: at 1 µM
[6] = molecular target: T2, Inhibitor of nuclear factor kappa-B kinase subunit alpha (Homo sapiens) (UniProt O15111); details: at 0.1 µM
T2 sequence (whole entry): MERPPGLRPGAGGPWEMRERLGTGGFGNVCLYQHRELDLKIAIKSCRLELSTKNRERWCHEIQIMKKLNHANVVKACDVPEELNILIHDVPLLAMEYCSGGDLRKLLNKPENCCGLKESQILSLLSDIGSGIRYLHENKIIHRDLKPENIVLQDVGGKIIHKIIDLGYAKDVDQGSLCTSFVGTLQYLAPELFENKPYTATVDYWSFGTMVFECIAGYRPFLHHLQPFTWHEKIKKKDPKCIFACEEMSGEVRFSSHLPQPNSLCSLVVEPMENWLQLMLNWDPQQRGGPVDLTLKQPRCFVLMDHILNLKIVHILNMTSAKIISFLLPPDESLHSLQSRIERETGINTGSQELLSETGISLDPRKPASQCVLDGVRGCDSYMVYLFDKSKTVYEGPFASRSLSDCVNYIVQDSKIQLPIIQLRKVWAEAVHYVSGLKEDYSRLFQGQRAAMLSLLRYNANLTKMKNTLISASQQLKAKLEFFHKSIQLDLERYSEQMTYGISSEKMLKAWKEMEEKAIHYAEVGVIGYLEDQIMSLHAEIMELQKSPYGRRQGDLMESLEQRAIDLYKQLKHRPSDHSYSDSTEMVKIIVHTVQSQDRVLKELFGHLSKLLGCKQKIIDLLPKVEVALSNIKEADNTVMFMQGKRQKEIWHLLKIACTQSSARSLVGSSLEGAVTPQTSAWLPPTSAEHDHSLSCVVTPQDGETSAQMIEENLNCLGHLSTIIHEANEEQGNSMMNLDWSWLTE

[7] = molecular target: T2, Inhibitor of nuclear factor kappa-B kinase subunit alpha (Homo sapiens); details: at 1 µM
[8] = molecular target: T3, Inhibitor of nuclear factor kappa-B kinase subunit beta (Homo sapiens) (UniProt O14920); details: at 0.1 µM
T3 sequence (whole entry): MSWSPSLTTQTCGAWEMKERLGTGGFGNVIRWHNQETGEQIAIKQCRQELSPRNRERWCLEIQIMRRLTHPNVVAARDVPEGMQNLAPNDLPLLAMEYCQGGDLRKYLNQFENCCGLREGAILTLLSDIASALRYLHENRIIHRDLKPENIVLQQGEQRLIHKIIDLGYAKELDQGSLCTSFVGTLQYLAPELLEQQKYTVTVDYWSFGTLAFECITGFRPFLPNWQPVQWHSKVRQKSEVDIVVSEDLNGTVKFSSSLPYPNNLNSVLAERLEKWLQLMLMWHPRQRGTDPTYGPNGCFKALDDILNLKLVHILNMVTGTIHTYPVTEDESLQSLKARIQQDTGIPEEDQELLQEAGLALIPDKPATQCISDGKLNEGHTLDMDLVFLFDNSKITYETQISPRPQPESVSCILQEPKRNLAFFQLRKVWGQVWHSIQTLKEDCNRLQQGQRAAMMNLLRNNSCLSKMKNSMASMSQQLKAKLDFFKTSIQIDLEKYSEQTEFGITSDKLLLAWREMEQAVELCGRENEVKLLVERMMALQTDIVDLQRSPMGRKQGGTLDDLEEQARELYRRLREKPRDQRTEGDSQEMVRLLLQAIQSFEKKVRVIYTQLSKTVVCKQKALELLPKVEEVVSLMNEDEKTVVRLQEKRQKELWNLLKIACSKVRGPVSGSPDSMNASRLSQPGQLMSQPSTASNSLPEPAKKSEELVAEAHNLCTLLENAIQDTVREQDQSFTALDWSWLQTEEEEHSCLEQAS

[9] = molecular target: T3, Inhibitor of nuclear factor kappa-B kinase subunit beta (Homo sapiens); details: at 1 µM
[10] = molecular target: T4, Inhibitor of nuclear factor kappa-B kinase subunit epsilon (Homo sapiens) (UniProt Q14164); details: at 0.1 µM
T4 sequence (whole entry): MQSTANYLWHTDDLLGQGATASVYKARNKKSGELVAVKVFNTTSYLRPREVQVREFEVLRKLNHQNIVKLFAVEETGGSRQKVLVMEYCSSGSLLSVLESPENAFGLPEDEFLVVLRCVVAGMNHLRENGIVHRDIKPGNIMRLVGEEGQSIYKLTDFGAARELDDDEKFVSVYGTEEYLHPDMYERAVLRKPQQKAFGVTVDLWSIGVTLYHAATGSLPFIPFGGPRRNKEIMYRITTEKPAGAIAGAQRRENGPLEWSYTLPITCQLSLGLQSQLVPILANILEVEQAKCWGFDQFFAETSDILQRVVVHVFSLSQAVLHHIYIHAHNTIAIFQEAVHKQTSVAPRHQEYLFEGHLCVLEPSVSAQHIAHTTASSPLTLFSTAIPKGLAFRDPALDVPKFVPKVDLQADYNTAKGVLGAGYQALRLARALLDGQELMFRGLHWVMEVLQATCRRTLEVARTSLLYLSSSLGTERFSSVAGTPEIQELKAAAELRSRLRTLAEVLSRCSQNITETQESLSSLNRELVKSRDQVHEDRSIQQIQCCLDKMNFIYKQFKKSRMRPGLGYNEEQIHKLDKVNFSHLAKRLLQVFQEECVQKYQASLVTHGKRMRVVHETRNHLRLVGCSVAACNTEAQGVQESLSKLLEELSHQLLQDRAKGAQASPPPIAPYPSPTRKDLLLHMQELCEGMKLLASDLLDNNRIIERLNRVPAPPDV

[11] = molecular target: T4, Inhibitor of nuclear factor kappa-B kinase subunit epsilon (Homo sapiens); details: at 1 µM
[12] = molecular target: T5, Serine/threonine-protein kinase Nek1 (Homo sapiens) (UniProt Q96PY6); details: at 0.1 µM
T5 sequence (whole entry): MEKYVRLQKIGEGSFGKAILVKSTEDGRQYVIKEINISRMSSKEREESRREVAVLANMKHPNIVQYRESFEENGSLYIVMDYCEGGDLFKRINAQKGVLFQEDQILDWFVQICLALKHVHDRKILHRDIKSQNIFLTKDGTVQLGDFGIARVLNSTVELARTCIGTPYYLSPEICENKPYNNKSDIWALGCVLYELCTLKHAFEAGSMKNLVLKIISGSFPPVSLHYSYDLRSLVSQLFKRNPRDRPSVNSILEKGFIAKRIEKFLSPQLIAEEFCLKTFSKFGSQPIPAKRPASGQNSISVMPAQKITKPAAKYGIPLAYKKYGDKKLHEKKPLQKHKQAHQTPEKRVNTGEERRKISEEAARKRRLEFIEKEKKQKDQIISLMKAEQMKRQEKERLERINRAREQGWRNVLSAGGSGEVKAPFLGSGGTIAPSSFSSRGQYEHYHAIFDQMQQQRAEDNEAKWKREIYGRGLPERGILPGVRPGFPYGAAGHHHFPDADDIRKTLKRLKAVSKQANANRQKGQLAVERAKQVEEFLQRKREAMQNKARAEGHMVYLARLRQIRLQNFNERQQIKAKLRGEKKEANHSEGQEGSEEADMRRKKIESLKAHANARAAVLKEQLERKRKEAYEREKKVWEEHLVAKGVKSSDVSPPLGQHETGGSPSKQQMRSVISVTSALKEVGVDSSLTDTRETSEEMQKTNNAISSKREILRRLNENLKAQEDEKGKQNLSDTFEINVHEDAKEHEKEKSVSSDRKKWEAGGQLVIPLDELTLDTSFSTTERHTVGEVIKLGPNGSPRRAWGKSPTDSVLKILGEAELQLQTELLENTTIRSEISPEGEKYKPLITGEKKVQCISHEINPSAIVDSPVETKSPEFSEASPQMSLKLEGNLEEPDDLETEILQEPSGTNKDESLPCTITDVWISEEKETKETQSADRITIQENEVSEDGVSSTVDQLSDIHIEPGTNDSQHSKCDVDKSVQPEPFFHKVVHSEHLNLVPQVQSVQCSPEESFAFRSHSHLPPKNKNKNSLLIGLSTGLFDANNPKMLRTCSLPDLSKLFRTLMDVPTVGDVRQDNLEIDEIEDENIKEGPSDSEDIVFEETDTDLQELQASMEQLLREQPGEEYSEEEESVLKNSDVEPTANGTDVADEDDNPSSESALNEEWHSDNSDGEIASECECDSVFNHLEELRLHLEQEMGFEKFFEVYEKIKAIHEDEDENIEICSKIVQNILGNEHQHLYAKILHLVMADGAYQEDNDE

[13] = molecular target: T5, Serine/threonine-protein kinase Nek1 (Homo sapiens); details: at 1 µM
[14] = molecular target: T6, Serine/threonine-protein kinase Nek2 (Homo sapiens) (UniProt P51955); details: at 0.1 µM
T6 sequence (whole entry): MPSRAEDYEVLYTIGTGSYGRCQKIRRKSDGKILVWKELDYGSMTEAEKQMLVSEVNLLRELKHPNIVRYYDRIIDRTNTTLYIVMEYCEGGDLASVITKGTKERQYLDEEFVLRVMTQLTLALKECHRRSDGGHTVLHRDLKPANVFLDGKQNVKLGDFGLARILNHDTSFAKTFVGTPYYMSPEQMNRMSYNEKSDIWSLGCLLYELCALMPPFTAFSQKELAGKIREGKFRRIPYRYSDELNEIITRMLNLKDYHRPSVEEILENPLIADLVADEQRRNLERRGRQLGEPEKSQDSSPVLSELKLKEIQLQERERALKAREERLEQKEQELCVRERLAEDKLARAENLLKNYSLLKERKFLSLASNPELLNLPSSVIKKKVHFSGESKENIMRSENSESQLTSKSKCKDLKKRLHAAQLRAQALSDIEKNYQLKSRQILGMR

[15] = molecular target: T6, Serine/threonine-protein kinase Nek2 (Homo sapiens); details: at 1 µM
[16] = molecular target: Serine/threonine-protein kinase Nek6 (Homo sapiens) (UniProt Q9HC98); details: at 0.1 µM
[17] = molecular target: Serine/threonine-protein kinase Nek6 (Homo sapiens) (UniProt Q9HC98); details: at 1 µM
[18] = molecular target: Serine/threonine-protein kinase Nek7 (Homo sapiens) (UniProt Q8TDX7); details: at 0.1 µM
[19] = molecular target: Serine/threonine-protein kinase Nek7 (Homo sapiens) (UniProt Q8TDX7); details: at 1 µM
[20] = molecular target: T7, Serine/threonine-protein kinase Nek9 (Homo sapiens) (UniProt Q8TD19); details: at 0.1 µM;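 note: reported value is the mean percent inhibition of NEK9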
T7 sequence (whole entry): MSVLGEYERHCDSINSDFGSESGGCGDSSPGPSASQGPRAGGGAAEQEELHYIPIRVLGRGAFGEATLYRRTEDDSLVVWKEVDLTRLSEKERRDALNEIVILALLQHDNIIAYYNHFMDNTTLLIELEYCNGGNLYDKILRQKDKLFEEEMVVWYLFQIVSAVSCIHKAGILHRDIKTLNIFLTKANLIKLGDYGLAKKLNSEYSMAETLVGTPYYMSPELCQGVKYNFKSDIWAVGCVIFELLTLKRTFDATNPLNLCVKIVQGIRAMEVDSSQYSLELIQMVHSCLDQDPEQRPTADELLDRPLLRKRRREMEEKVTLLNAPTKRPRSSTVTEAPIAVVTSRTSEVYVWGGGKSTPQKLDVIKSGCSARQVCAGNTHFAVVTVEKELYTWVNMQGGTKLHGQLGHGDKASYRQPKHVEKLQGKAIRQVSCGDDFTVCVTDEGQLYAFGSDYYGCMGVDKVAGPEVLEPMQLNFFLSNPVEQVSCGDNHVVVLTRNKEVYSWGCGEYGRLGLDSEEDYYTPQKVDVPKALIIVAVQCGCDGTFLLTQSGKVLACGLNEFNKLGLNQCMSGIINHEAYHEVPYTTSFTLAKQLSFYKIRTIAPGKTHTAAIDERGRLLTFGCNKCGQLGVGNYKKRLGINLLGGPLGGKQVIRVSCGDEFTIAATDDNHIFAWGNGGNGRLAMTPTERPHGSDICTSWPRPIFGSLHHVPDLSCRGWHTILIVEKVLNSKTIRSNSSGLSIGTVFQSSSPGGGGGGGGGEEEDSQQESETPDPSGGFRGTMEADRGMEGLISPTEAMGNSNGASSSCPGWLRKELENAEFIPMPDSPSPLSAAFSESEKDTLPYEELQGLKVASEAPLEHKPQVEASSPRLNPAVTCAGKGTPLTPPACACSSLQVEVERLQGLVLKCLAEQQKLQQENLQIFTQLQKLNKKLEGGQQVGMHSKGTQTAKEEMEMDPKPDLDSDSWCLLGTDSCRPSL

Chain of Serine/threonine-protein kinase Nek7 (Homo sapiens) (Q8TDX7 whole entry, looked up): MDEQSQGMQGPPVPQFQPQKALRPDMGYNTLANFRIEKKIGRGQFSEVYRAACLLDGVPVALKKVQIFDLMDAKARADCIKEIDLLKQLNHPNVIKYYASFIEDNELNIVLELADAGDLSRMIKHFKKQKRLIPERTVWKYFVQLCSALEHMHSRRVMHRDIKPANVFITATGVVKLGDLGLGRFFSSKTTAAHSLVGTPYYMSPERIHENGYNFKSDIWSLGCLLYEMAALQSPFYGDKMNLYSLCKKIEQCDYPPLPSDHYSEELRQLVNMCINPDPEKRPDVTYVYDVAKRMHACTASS
Chain of Serine/threonine-protein kinase Nek6 (Homo sapiens) (Q9HC98 whole entry): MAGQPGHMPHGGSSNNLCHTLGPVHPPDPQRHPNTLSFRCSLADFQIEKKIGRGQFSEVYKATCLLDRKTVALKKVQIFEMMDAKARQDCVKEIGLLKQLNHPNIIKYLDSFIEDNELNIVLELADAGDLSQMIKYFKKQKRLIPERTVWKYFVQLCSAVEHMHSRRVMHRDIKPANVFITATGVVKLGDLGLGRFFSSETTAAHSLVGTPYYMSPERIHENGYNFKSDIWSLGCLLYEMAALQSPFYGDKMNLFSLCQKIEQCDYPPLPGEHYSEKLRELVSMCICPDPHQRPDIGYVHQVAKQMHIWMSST
Chain of Casein kinase II subunit alpha (Homo sapiens) (P68400 whole entry, looked up): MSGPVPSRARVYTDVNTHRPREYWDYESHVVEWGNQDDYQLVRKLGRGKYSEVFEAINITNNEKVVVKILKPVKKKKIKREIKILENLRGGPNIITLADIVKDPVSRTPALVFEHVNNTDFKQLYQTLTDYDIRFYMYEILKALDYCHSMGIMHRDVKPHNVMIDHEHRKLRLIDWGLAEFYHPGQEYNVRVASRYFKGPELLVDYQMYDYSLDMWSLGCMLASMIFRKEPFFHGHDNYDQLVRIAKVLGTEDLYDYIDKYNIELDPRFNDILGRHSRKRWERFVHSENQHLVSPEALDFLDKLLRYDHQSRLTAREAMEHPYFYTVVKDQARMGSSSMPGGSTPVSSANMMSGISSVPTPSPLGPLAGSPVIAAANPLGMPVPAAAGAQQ
Chain of Sphingosine kinase 1 (Homo sapiens) (Q9NYA1 whole entry): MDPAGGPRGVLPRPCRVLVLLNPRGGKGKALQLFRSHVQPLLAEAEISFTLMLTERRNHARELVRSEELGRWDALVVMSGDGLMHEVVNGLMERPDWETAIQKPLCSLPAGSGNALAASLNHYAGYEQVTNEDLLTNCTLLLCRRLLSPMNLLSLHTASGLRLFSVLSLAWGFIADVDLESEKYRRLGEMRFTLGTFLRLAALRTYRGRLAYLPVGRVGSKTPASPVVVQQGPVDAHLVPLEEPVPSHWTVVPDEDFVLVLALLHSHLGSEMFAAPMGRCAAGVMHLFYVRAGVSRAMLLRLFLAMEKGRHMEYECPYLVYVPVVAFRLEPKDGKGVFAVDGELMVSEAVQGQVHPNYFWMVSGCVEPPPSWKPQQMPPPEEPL

Row | Structure (SMILES) | inhibition [1] [%] | inhibition [2] [%] | inhibition [3] [%] | inhibition [4] [%] | inhibition [5] [%] | inhibition [6] [%] | inhibition [7] [%] | inhibition [8] [%] | inhibition [9] [%] | inhibition [10] [%] | inhibition [11] [%] | inhibition [12] [%] | inhibition [13] [%] | inhibition [14] [%] | inhibition [15] [%] | inhibition [16] [%] | inhibition [17] [%] | inhibition [18] [%] | inhibition [19] [%] | inhibition [20] [%]
1 | COc1ccccc1Nc1ncc(-c2ccccc2)o1 | -6.75 | -0.59 | -0.16 | 6.18 | 8.04 | 10.7 | 9.03 | 9.9 | 9.61 | 9.49 | 7.83 | 3.62 | 3 | 6.46 | 6.16 | 0.52 | 1.67 | 2.39 | 5.45 | 5.2
2 | COc1cc(C=NNc2ncnc3c2cnn3-c2ccccc2)ccc1O | -3.84 | -0.52 | -2.55 | 9.38 | 41.6 | 10.6 | -1.27 | 3.33 | -0.52 | 3.38 | 8.67 | 3.59 | 15.8 | 2.6 | 3.58 | 1.23 | -0.37 | 3.01 | 5.26 | 3.36
